# Measured values published in PubChem BioAssay.
# “And” between values parts separate entries of the source, which are not always exact repeats. Equal values may be shown once. The source made the active and inactive calls. Unless noted, no stated cut-off is given here; in the data, active means inhibition above about 80%; inactive means the rest.
# Experiments:
# [1] = growth inhibition, single agent or in combination, cell-based, chromothripsis tumors, cisplatin or BGB combos (AID 1671449); conditions: LFS_MB_P medulloblastoma cells;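 further: cells exposed for 96 hours; 0% = vehicle DMSO and 100% = killing by high DMSO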
# [2] = growth inhibition, single agent and combos, cell-based, chromothripsis tumors, cisplatin or BGB combos (AID 1671450); conditions: HDN33 neuroblastoma cells, stronger effect = higher value;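 further: cells exposed to compound for four days; 0% = vehicle DMSO and 100% = cell killing by high DMSO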
# [3] = growth inhibition, single agents and combos, ICB984, cell-based, cisplatin or BGB combos, synergistic combos for chromothripsis tumors (AID 1671451; call rule not given here;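 further: cells exposed for 96 hours before readout; 0% = vehicle DMSO and 100% = killing by high DMSO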); conditions: ICB984 medulloblastoma cells, drug combinations, stronger effect = higher value
# [4] = growth inhibition, single agents and combos, LFS_MB_1R, cell-based, cisplatin or BGB combos, synergistic combos for chromothripsis tumors (AID 1671452); conditions: LFS_MB_1R medulloblastoma cells, stronger effect = higher value;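 further: cells exposed for 96 hours before readout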
# [5] = growth inhibition, single agents and combos, HTB85, cell-based, BGB or cisplatin IC20 combos, synergistic combos for chromothripsis tumors (AID 1671453); conditions: HTB85 osteosarcoma cells, drug combinations, stronger effect = higher value;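 further: cells exposed for 96 hours before readout; 0% = vehicle DMSO and 100% = high DMSO killing control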
# [6] = growth inhibition, single agents and combos, CRL2098, cell-based, BGB or cisplatin IC20 combos, synergistic combos for chromothripsis tumors (AID 1671454); conditions: CRL2098 osteosarcoma cells, drug combinations, stronger effect = higher value;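 further: cells exposed for 96 h before readout; 0% = vehicle DMSO and 100% = killing by high DMSO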
# [7] = growth inhibition, single agents and combos, HD-MB03, cell-based, BGB or cisplatin IC20 combos, synergistic combos for chromothripsis tumors (AID 1671455; in the data active means inhibition above about 83%;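 further: 0% = vehicle DMSO and 100% = high DMSO as cytotoxic control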); conditions: HD-MB03 medulloblastoma cells, stronger effect = higher value
# [8] = growth inhibition, single agents and combos, UWB1.289, cell-based, BGB or cisplatin combos, synergistic combos for chromothripsis tumors (AID 1671456); conditions: UWB1.289 ovarian carcinoma cells, stronger effect = higher value;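 further: cells exposed to compound for four days; 0% = vehicle DMSO and 100% = killing by high DMSO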
# [9] = growth inhibition, single agents and combos, LFS_MB_2R, cell-based, cisplatin combos, synergistic combos for chromothripsis tumors (AID 1671457); conditions: LFS_MB_2R medulloblastoma cells, stronger effect = higher value;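 further: cells exposed to compound for four days before readout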
# [10] = growth inhibition, MDA-MB-436, cell-based, BGB or cisplatin combos, synergistic combos for chromothripsis tumors (AID 1671458; call rule not given here;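 further: cells exposed for 96 hours; 0% = vehicle DMSO and 100% = killing by high DMSO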); conditions: MDA-MB-436 breast carcinoma growth inhibition, drug combinations, stronger effect = higher value
# [11] = UWB1.289_BRCA1 ovarian cancer growth, cell-based, BGB or cisplatin combinations (AID 1671459); conditions: UWB1.289 BRCA1 ovarian carcinoma, drug combinations, stronger effect = higher value
# [12] = drug combination toxicity in non-malignant astrocytes – cell-based, BGB or cisplatin IC20 combos, cytotoxicity control for chromothriptic childhood tumor combination screen (AID 1671460); conditions: Human astrocytes, viability inhibition, drug combinations, at 0.5 µM, stronger effect = higher value;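 further: cells exposed to compounds for 96 hours before viability readout; 0% = vehicle and 100% = killing control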
# [13] = BT084 cell growth, single and combined drugs, ICGC_MB145, cisplatin and BGB IC40 combos (AID 1671461); conditions: BT084 medulloblastoma cells, drug combinations, stronger effect = higher value;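 further: cells exposed to drugs for 96 hours; 0% = vehicle DMSO and 100% = high DMSO full killing control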
# [14] = RCMB18 cell growth, single agent and combined, cisplatin and BGB IC40 combos (AID 1671462); conditions: RCMB18 medulloblastoma cells, stronger effect = higher value;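 further: cells exposed to compound for four days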
# [15] = CRL1545 cell growth, single agent and combined, cisplatin and BGB IC20 combos (AID 1671464); conditions: CRL1545 osteosarcoma cells, stronger effect = higher value;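 further: cells exposed to compound for 96 hours before readout; 0% = vehicle DMSO and 100% = high DMSO killing control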
# [16] = compounds altering circadian rhythm period length – cell-based, LOPAC library, luminescence reporter (AID 2774; call rule not given here;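 further: values are relative to mean of DMSO wells on each plate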); conditions: circadian reporter cells, at 7 µM, actives lie on both sides
# [17] = antimalarial activity against Dd2 strain (AID 2302;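 active means growth inhibition above 50% at the single 2 µM test dose, taken to imply half-maximal potency below 2 µM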;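 further: 0% = DMSO untreated growth and 100% = chloroquine plus artemisinin killed control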); conditions: P. falciparum Dd2 in RBCs, LDH growth readout, 72 h; at 2 µM; stronger effect = higher value
# [18] = human hepatoma cell viability loss – ATP luminescence, cytotoxicity control for P. falciparum antimalarial project, primary screen (AID 2303;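 active means inhibition above 50%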;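 further: 0% = DMSO wells and 100% = digitonin-killed cells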); conditions: HepG2 viability, 24-48 h, at 10 µM, stronger effect = higher value
# [19] = biological target: L-lactate dehydrogenase (Plasmodium falciparum (isolate CDC / Honduras)) (UniProt Q27743); test: PfLDH activity inhibition – cell lysate, 3D7 strain, counter-screen for P. falciparum growth inhibition project (AID 2304; call rule not given here;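 further: 0% = vehicle and 100% = reference inhibitor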); conditions: P. falciparum 3D7 crude extract, LDH APAD/NBT absorbance; at 2 µM; stronger effect = higher value
# [20] = inhibition of 3D7 malaria parasite growth – strain 3D7 (AID 2306; call rule not given here;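 further: 0% = DMSO wells and 100% = chloroquine plus artemisinin control wells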); conditions: P. falciparum 3D7 erythrocytic growth, LDH absorbance, 72 h; at 2 µM; stronger effect = higher value
# [21] = galactose survival enhancers in mitochondrial complex I cybrids – cell-based, galactose medium, ATP luminescence, primary screen (AID 1645843;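 active means z-score of at least 1.8 in each of two replicates, scored against plate mean and spread of sample wells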;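 further: positive z means more ATP and so rescue of galactose-driven cybrid death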); conditions: complex I mutant cybrid cells, 72 h, stronger effect = higher value
# [22] = measured here: combination with BGB IC40, at 0.05 µM
# [23] = measured here: with BGB IC20 combination, at 0.5 µM
# [24] = measured here: with cisplatin IC20 combination, at 0.5 µM
# [25] = measured here: combination with cisplatin, at 0.5 µM
# [26] = measured here: combination with cisplatin, at 5 µM
# Sequence of L-lactate dehydrogenase (Plasmodium falciparum (isolate CDC / Honduras)) (Q27743 whole entry, looked up): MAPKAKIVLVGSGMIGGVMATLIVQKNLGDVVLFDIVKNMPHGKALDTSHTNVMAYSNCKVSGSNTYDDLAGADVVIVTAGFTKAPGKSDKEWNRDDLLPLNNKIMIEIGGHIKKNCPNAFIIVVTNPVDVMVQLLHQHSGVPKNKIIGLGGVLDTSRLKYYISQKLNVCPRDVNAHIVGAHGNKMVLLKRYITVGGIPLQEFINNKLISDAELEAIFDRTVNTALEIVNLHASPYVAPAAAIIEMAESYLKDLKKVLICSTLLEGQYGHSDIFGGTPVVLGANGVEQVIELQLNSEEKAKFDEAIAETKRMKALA
smiles,measurement,setting,value
Cc1c(N)nc(C(CC(N)=O)NCC(N)C(N)=O)nc1C(=O)NC(C(=O)NC(C)C(O)C(C)C(=O)NC(C(=O)NCCc1nc(-c2nc(C(=O)NCCC[S+](C)C)cs2)cs1)C(C)O)C(O[C@@H]1O[C@@H](CO)[C@@H](O)[C@H](O)[C@@H]1O[C@H]1O[C@H](CO)[C@@H](O)[C@H](OC(N)=O)[C@@H]1O)c1cnc[nH]1 (some centres not stated),inhibition,"[1]; at 0.5 µM, stronger effect = higher value",-26.9% (inactive) and -11.5% (inactive)
same,inhibition,"[1]; measured here: combination with BGB IC20, at 0.005 µM",28.9% and -33.7%
same,inhibition,"[1]; measured here: combination with BGB IC40, at 0.005 µM",-4.08% and -32.1%
same,inhibition,[1]; [22],1.25% and -43.8%
same,inhibition,"[1]; measured here: combination with cisplatin, at 0.5 µM, stronger effect = higher value",-37.7% and -28%
same,inhibition,"[1]; measured here: combination with cisplatin, at 5 µM, stronger effect = higher value",-0.936% and -58.3%
same,inhibition,"[2]; BGB combo, at 5 µM",94.9% and 96.7%
same,inhibition,[2]; at 0.5 µM,56.2% (inactive) and 63.6% (inactive)
same,inhibition,"[2]; cisplatin combo, at 5 µM",90% and 97.3%
same,inhibition,[2]; [23],57.4% and 65.6%
same,inhibition,[2]; [24],46.8% and 53.3%
same,inhibition,"[2]; single agent, at 5 µM",95% and 97.6%
same,inhibition,"[3]; BGB IC20 combo, at 0.005 µM",15.2% and 12.8%
same,inhibition,"[3]; BGB IC40 combo, at 0.005 µM",-5.04% and -17.2%
same,inhibition,"[3]; BGB IC40 combo, at 0.05 µM",2.59% and -11.2%
same,inhibition,[3]; at 0.5 µM,-18.3% (inactive) and -34.3% (inactive)
same,inhibition,"[3]; cisplatin combo, at 0.05 µM",-0.135% and -15.2%
same,inhibition,"[3]; cisplatin combo, at 0.5 µM",-22.6% and -41.3%
same,inhibition,"[3]; cisplatin combo, at 5 µM",-35.8% and -29.6%
same,inhibition,"[3]; measured here: 5 uM single agent, at 5 µM",-30.1% and -12.5%
same,inhibition,[4]; at 0.5 µM,-1.28% (inactive) and 4.59% (inactive)
same,inhibition,[4]; [22],-22.4% and 5.32%
same,inhibition,[4]; [25],19.1% and 22.6%
same,inhibition,[4]; [26],2.08% and 20.3%
same,inhibition,[5]; at 0.5 µM,23% (inactive) and 30.3% (inactive)
same,inhibition,"[5]; measured here: with BGB IC20, at 0.5 µM",21.6% and 26.9%
same,inhibition,"[5]; measured here: with BGB IC20, at 5 µM",61.8% and 92.6%
same,inhibition,"[5]; measured here: with cisplatin IC20, at 0.5 µM",14.2% and 23.1%
same,inhibition,"[5]; measured here: with cisplatin IC20, at 5 µM",54.6% and 74.3%
same,inhibition,"[5]; single agent, at 5 µM",73.7% and 82.2%
same,inhibition,[6]; at 0.5 µM,33.9% (inactive) and 38.3% (inactive)
same,inhibition,"[6]; measured here: combination with BGB at IC20, at 0.5 µM",21% and 37.5%
same,inhibition,"[6]; measured here: combination with cisplatin at IC20, at 0.5 µM",31% and 27.7%
same,inhibition,[7]; at 0.5 µM,48.5% (inactive) and 64.8% (inactive)
same,inhibition,"[7]; measured here: combo with BGB at IC20, at 0.5 µM",54.2% and 75.3%
same,inhibition,"[7]; measured here: combo with cisplatin at IC20, at 0.5 µM",40% and 68.2%
same,inhibition,[8]; at 0.5 µM,22.8% (inactive) and 41.7% (inactive)
same,inhibition,"[8]; measured here: inhibition with BGB combination, at 0.05 µM",12.4% and -1.23%
same,inhibition,"[8]; measured here: inhibition with cisplatin combination, at 0.05 µM",12.6% and 30.8%
same,inhibition,[9]; at 0.5 µM,-1.61% (inactive) and -19.6% (inactive)
same,inhibition,[9]; [25],1.34% and -24.5%
same,inhibition,[9]; [26],-27.5% and -11.4%
same,inhibition,[10]; at 0.5 µM,15.9% (inactive) and 17.6% (inactive)
same,inhibition,"[10]; measured here: BGB combination, at 0.5 µM",8.64% and 0.685%
same,inhibition,"[10]; measured here: BGB combination, at 5 µM",29.8% and 10.1%
same,inhibition,"[10]; measured here: cisplatin combination, at 0.5 µM",17.1% and 11.9%
same,inhibition,"[10]; measured here: cisplatin combination, at 5 µM",42.7% and 28.7%
same,inhibition,"[11]; BGB combination, concentration series, at 5 µM",33.2% and 41.4%
same,inhibition,[11]; at 0.5 µM,17% (inactive) and 31.1% (inactive)
same,inhibition,"[11]; cisplatin combination, concentration series, at 5 µM",31.9% and 22.9%
same,inhibition,[12],35.7% (inactive) and 41.9% (inactive)
same,inhibition,[12]; measured here: combo with BGB IC20,41.1% and 49.2%
same,inhibition,[12]; measured here: combo with cisplatin IC20,9.83% and 15.3%
same,inhibition,[13]; at 0.5 µM,-4.03% (inactive) and -7.21% (inactive)
same,inhibition,"[13]; cisplatin combination, at 0.5 µM",-3.29% and -12.5%
same,inhibition,"[13]; cisplatin combination, at 5 µM",4.08% and 10.3%
same,inhibition,"[13]; measured here: BGB IC40 combination 0.05 uM, at 0.05 µM",-1.66% and -25.1%
same,inhibition,"[13]; single agent, at 5 µM",-12.7% and -10.7%
same,inhibition,[14]; at 0.5 µM,32.3% (inactive) and -22.9% (inactive)
same,inhibition,"[14]; cisplatin combo, at 5 µM",15.5% and 7.73%
same,inhibition,"[14]; measured here: BGB IC40 combination, at 0.05 µM",-15.7% and -30.1%
same,inhibition,[14]; [25],27.9% and 2.02%
same,inhibition,"[14]; single agent, at 5 µM",-20% and -46.7%
same,inhibition,[15]; at 0.5 µM,32% (inactive) and 45.1% (inactive)
same,inhibition,[15]; [23],25.4% and 41.5%
same,inhibition,[15]; [24],33.8% and 46%
same,inhibition,"[15]; single agent, at 0.05 µM",23% and 12.8%
same,inhibition,"[15]; single agent, at 5 µM",88.5% and 95.5%
C=CCN1CCC2(C)c3cc(O)ccc3CC1[C@@H]2C (some centres not stated),period change,[16],-0.025 h (inactive)
N[C@@H](Cn1cc(I)c(=O)[nH]c1=O)C(=O)O,period change,[16],-0.19 h (inactive)
CC(C)[C@@]1(NC(=O)[C@@H]2C=C3c4cccc5[nH]cc(c45)C[C@H]3N(C)C2)O[C@@]2(O)[C@@H]3CCCN3C(=O)[C@H](Cc3ccccc3)N2C1=O,period change,[16],0.465 h (inactive)
Nc1ncnc2c1ncn2C1OC2COP(O)(=S)O[C@@H]2[C@@H]1O (some centres not stated),period change,[16],-0.125 h (inactive)
Cc1ccc(C[C@H](C)NC[C@H](O)c2cccc(C(F)(F)F)c2)cc1,growth inhibition,[17],54% (active)
same,inhibition,[18],5% (inactive)
same,inhibition,[19],-1% (inactive)
same,growth inhibition,[20],100% (active)
COc1ccc(CN2CCN(C)C(CCO)C2)c(OC)c1OC (configuration not stated),z-score,[21],-0.21 (inactive)
CC(O)C(C)OC(=O)[C@@H]1C[C@@H]2c3cccc4c3c(cn4C(C)C)C[C@H]2N(C)C1 (some centres not stated),period change,[16],0.035 h (inactive)
CCN(CC)C(=O)N[C@@H]1C=C2c3cccc4[nH]cc(c34)C[C@H]2N(C)C1,period change,[16],0.415 h (inactive)
CC1=C[C@@H]2c3cccc4[nH]cc(c34)C[C@H]2N(C)C1,period change,[16],0.28 h (inactive)
C[C@]12CC[C@@H](O)CC1CC[C@@H]1[C@@H]2CC[C@]2(C)C(=O)CC[C@@H]12 (some centres not stated),period change,[16],0.105 h (inactive)
CP(=O)(O)CCCN,period change,[16],-0.005 h (inactive)
